Shown are actives, neighbours in structure and some others; about 9.2% of the full set was active somewhere.
NPC1 prom act – activators of NPC1 promoter | Huh7 NPC1 promoter luciferase reporter, 24 h | Potency, µM (top dose mostly 9.22 µM), for inactives: at the highest dose activation, actives largely listed as activators | hit rate 2.4% among 320,000; note: % of control where 0% means no effect; nearly all actives have a fitted effect of over 60% in size
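NPC1 promoter–luciferase Huh7 cells; 24 h compound; luminescence.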
Rab9 promoter act – Rab9 promoter activation; hit rate 2.8% among 320,000; Huh7 Rab9 promoter-luciferase reporter, luminescence, 24 h; Potency, µM (titrated, usually from 9.22 µM), without a hit: at the highest dose activation, negative = inhibition, usual class: activators; note: % of control where 0% means no effect; nearly all actives have a fitted effect of over 60% in size
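Huh7 cells stably carrying Rab9 promoter–luciferase reporter, plated 1500 cells/well, compound added after 2 h and incubated 24 h at 37 °C; luciferase luminescence then read after 10 min with detection reagent.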
SMN2 splice enh – enhancers of SMN2 splice variant expression | HEK293 SMN2-luciferase splicing reporter, luminescence, 30-36 h | hit rate 2.8% among 210,000 | AID 1458 | Potency, µM (top dose mostly 46.1 µM), for the others: top-dose activity change, positive = activation, most hits filed as activators; note: % of control where 0% means no effect; nearly all actives have a fitted effect of over 55% in size
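HEK293 cells carry an SMN2 […]–luciferase reporter in which exon 7 inclusion puts luciferase in frame. Cells were plated 10-12 h before compound addition, then incubated 30-36 h at 37C. ONE-Glo luminescence was read; sodium butyrate at 4.5 mM final served as control.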
FLuc counter – counter-screen for miR-21 project: firefly luciferase inhibitors or activators; P08659; purified FLuc, Km substrates, luminescence inhibition; Potency, µM (top dose mostly 57.5 µM), inactives show at the top dose activity change, negative = inhibition, usual class: inhibitors; hit rate 6.9% among 360,000; AID 588342;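 note: plate controls were vehicle for no effect and reference inhibitor for full effect; nearly all actives have a fitted effect of over 55% in size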
Target sequence (P08659 whole entry, looked up): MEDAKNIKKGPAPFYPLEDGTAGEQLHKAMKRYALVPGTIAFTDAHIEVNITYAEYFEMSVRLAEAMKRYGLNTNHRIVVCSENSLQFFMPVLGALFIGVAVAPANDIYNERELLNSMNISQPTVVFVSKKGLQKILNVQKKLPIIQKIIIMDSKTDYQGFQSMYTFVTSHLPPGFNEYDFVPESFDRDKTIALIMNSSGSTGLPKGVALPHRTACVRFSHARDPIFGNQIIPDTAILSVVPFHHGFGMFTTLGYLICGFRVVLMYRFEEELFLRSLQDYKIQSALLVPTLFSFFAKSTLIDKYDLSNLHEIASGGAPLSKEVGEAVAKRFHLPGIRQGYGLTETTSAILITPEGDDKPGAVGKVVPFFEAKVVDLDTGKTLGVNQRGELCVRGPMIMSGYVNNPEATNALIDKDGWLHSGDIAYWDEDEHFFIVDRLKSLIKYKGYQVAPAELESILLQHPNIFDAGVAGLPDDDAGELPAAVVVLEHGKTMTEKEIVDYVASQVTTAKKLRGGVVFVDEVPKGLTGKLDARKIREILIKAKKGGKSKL
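Purified P. pyralis luciferase (10nM final) with 10uM D-luciferin and 10uM ATP (Km levels) in 50mM Tris acetate pH 7.5, 10mM Mg acetate, 0.01% Tween-20, 0.05% BSA; qHTS 6-point titration, ~60 µM downward; luminescence read.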
ELG1 DNA repair – blocks ELG1-dependent DNA repair in HEK293T cells. HEK293T ELG1-luciferase reporter, luminescence, 16 h; DNA damage induced by 5-fluorouridine. Potency, µM (highest dose often 46.1 µM), for inactives: at the highest dose activity change, negative = inhibition, hits mostly inhibitors. hit rate 2.3% among 330,000. AID 504467; note: % is set by controls: 0 for no effect and ±100 for the full control effect; nearly all actives have a fitted effect of over 55% in size
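Luminescence from the luciferase reporter, measured 30 min after ONE-Glo reagent at room temperature, was the read-out. Beforehand, 2,000 cells per well were exposed for 16 hr at 37 °C to 5-fluorouridine together with compound or vehicle.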
ELG1 genotox – genotoxicity induction in ELG1-luciferase HEK293T cells; HEK293T ELG1-luciferase reporter, luminescence, 16 h; Potency, µM (highest dose often 46 µM), inactives show at the highest dose activity change, positive = activation, hits mostly activators; hit rate 1.3% among 330,000; AID 504466; note: % of control where 0% means no effect; nearly all actives have a fitted effect of over 60% in size
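16 hr compound incubation (37 °C, 5% CO2) of HEK293T cells carrying luciferase-tagged ELG1; luciferase then measured by ONE-Glo luminescence after 30 min at RT.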
The depositor's hits bear a star; ? = inconclusive; / = no result shown; [ ] = another dose, or the depositor's remark. Calls come from the whole dose curve; as a rule, active = well fitted curve in the direction sought with a large enough effect; inconclusive = small, poorly fitted or top-dose-only effect, or another doubt; inactive = no such curve, though single readings can be large; an effect the other way counts as inactive or inconclusive. Potency is the fitted concentration of half-maximal effect.

SMILES | NPC1 prom act | Rab9 promoter act | SMN2 splice enh | FLuc counter | ELG1 DNA repair | ELG1 genotox
Cc1cc(NC(=O)COC(=O)[C@H](Cc2c[nH]c3ccccc23)NC(=O)c2ccc(F)cc2)no1 | -2% | 7% | -1% | 17µM* | ? | -2%
CCOC(=O)c1cnc2ccc(OCC)cc2c1N1CCN(c2ccccc2)CC1 | 2% | -5% | -13% | 1% | ? | -13%
Cc1ccc(-c2nc3ccsc3c(=O)[nH]2)cc1 | 21% | ? | 18µM* | 12µM* | ? | ?
Cc1ccccc1OCC(=O)N=Nc1c(O)n(C)c2ccccc12 | ? | 21% | / | -14% | ? | ?
NS(=O)(=O)c1cc(C(=O)Nc2ccc3c(c2)CCC3)ccc1Cl | 3.5µM* | 4µM* | / | 17µM* | ? | 10µM*
COc1cc(CCN2C(=O)c3cccc4cccc(c34)C2=O)c(S(=O)(=O)NCCO)cc1OC | 3% | 1% | / | 13µM* | 4.6µM* | 0%
Cc1ccc(N(C(=O)CNC(=O)c2ccco2)C(C(=O)NC2CCCCC2)c2cccnc2)cc1C (configuration not stated) | -3% | -2% | / | 0% | 1% | -5%
Cc1cc(C(=O)NNc2ccc(Cl)cc2)no1 | 11% | 2% | / | -2% | ? | 10%
O=C(NN=C1c2ccccc2-c2ccccc21)c1ccccn1 | 21% | 15% | -19% | 5.4µM* | 4% | 3%
Cc1cccc(C2N3CC4(C(C)C)CN2CC(C(C)C)(C3)C4=O)c1 (configuration not stated) | / | / | / | 5% | / | /
CC(Oc1ccccc1)C(=O)N1CCN(C(=O)C(C)Oc2ccccc2)CC1 (configuration not stated) | -3% | 4% | / | -2% | 6.5µM* | -12%
O=C(Nc1cccc(F)c1)NC1(C(=O)N2CCOCC2)CCCCC1 | -2% | 0% | 12% | 0% | 3% | 0%
O=C(c1cc(-c2cccs2)on1)N1CCN(C(c2ccccc2)c2ccccc2)CC1 | -32% | -54% | -14% | 1% | -4% | -8%
O=[N+]([O-])c1cc(-c2nc(-c3ccccc3)no2)ccc1NC1CCCCC1 | / | / | / | 5% | / | /
CC(C)c1nnc(NC(=O)CCC(=O)Nc2ccccc2)s1 | -3% | 1% | / | 1% | 6% | 0%
CCOC(=O)c1ccc(Nc2ncccc2[N+](=O)[O-])cc1 | 2.5µM* | 1µM* | / | 7.6µM* | ? | ?
CCCCOc1ncnc2c1[nH]c1ccc(OC)cc12 | 0.56µM* | 1.4µM* | ? | 1.7µM* | ? | ?
Cn1c(=O)cc(SCC(=O)NCc2ccco2)c2ccccc21 | 0% | -1% | / | -11% | 13% | 2%
O=C(O)c1ccc(N/N=C/c2ccncc2)cc1 | ? | ? | / | 8.5µM* | ? | 17%
COc1ccccc1Nc1nc(-c2ccccc2)c(CC(=O)O)s1 | / | / | 12% | 17µM* | / | /
O=C(COc1ccccc1Br)N1CCN(C(=O)c2ccco2)CC1 | -3% | 2% | / | -2% | -1% | 12%
O=C(CCc1nc2ccccc2[nH]1)Nc1ccc2c(c1)OCCO2 | 1% | -1% | -10% | -16% | 18% | -2%
Cc1nn(Cc2ccc(F)cc2)c2sc(C(=O)Nc3ccc(N4CCOCC4)cc3N3CCOCC3)cc12 | -1% | -3% | 9% | -7% | 18µM* | -11%
O=C(COC(=O)c1cc([N+](=O)[O-])ccc1N1CCOCC1)c1ccc(OC(F)F)cc1OC(F)F | -4% | 2% | / | 1% | 21µM* | 0%
COc1cccc2cc(C(=O)NCc3ccco3)c(=O)oc12 | -1% | 13% | -22% | ? | ? | 14%
O=[N+]([O-])c1cccc(-c2nc(-c3ccccc3)no2)c1 | 6.3µM* | 4µM* | / | 1.3µM* | ? | ?

High-throughput results from PubChem BioAssay.
